# Reference: PubChem BioAssay AID720519 (National Center for Advancing Translational Sciences (NCATS), 2013)
# Inconclusive results are not listed. Unmarked numbers belong to inactive results. Activity calls are given as the source filed them. Calls follow the shape of the dose curve; as a rule, active = well fitted activation curve with a large enough effect; inconclusive = small, poorly fitted or top-dose-only effect; inactive = flat fitted curve, though single readings scatter.
# Test: qHTS for Inhibitors of Cell Surface uPA Generation: Confirmatory Assay for Cherry-picked Compounds; as to inhibition: 0% is about no effect
# Conditions: cell surface uPA activity generation, qHTS confirmation; series mostly up to 115 µM; inhibition: at the top concentration
# Procedure, shortened: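 RAW 264.7 cells at 4000/well, incubated overnight, then treated with compounds. After 24 h at 37 C, viability was read by ATPlite luminescence. An increase in signal indicates blocked uPA-dependent LF entry.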
# Potency is read from the fitted curve at half-maximal effect.
Structure (SMILES),inhibition,Potency
CC1Cc2nc(SCC(=O)Nc3ccc4c(c3)OCO4)n(-c3ccc(F)cc3)c(=O)c2S1 (stereo not drawn),-0.168%,
O=[N+]([O-])c1ccc(-c2cn3c(n2)SCC3)cc1,-1.85%,
O=C(COc1ncnc2sccc12)Nc1cccc(S(=O)(=O)N2CCCC2)c1,-1.13%,
COC(=O)COc1cc2ccccc2cc1C(=O)Nc1ccccc1,-0.876%,
Cn1nc(N2CCN(S(=O)(=O)c3ccccc3)CC2)c(=O)n(C)c1=O,-0.274%,
COc1cc2c(cc1OC)CN(C(=O)c1ccc(-c3ccccc3)cc1)CC2,-3.75%,
CCC1=NN(C(=O)C(=O)Nc2ccc(OC)cc2)C(O)(C(F)(F)F)C1 (stereo not drawn),-1.82%,
CC1(C)CC(=O)C=C(c2ccc3ccccc3c2)C1,-0.951%,
O=C(NC1CCCC1)c1nc2c(nnn2Cc2ccccc2Cl)c(=O)[nH]1,-2.2%,
COC(=O)CSc1nc(N2CCOCC2)c2c(c1C#N)CCCC2,-3.22%,
COCCn1c(SCC(=O)Nc2ccc(F)cc2)nc2ccccc2c1=O,5.44%,
CCOC(=O)C1=CC[C@@H](c2cc3ccc(OC)cc3n2C)N(S(=O)(=O)c2ccc(C)cc2)[C@H]1C(=O)OCC,-1.93%,
CSCC[C@H](NC(=O)[C@H](Cc1ccccc1)n1c(=O)[nH]c2ccccc2c1=O)C(=O)N1CCC[C@H]1C(=O)O,-1.26%,
Cc1ccc(C(O)(COC(=O)C(C)C)COC(=O)C(C)C)c(O)c1,-2.69%,
CCC(CC)Nc1ccc(C(CC(N)=O)NC(=O)Cc2ccc(Br)cc2)cc1[N+](=O)[O-] (stereo not drawn),-2.62%,
O=C(CNC(=O)N1CC(=O)Nc2ccccc21)Nc1cc(Cl)ccc1Cl,2.5%,
O=C1OCC/C1=C\c1ccc(O)cc1,-2.46%,
O=C(COC(=O)c1cccc([N+](=O)[O-])c1)NNC(=O)c1cccs1,0.429%,
CCO[C@H]1OC(C(=O)N2CCCCCCC2)=C[C@@H](c2ccc(C(F)(F)F)cc2)[C@@H]1CCCO,-2.91%,

Structure (SMILES),inhibition,Potency
O=C(CC1(O)C(=O)Nc2ccccc21)c1cccc(Br)c1 (stereo not drawn),-0.164%,
Cc1nc(NC(=O)CSc2nnc(C3CC3)n2C)sc1C(=O)N(C)C,0.743%,
CC(C)OC(=O)c1ccc(N2CCN(c3ccccc3F)CC2)nc1,-2.84%,
C=CCc1cc(S(=O)(=O)c2ccc(O)c(CC=C)c2)ccc1O,3.72%,
CCOC(=O)N1CCc2c(sc3nc4n(c(=O)c23)N=C(C)CS4)C1,-1.91%,
O=C(COC(=O)C1CC2C=CC1C2)NCc1ccccc1Cl (stereo not drawn),1.24%,
O=C(O)CNC(=S)N(Cc1ccccc1)Cc1cccnc1,-1.63%,
CN(CCCNC(=O)Cn1cccc1C(=O)c1ccccc1)C1CCCCC1,-3.4%,
Cc1ccc(S(=O)(=O)NNC(=O)c2ccc(F)cc2)cc1,0.277%,
O=C(Cc1ccc(Cl)cc1)NC(=S)Nc1ccccc1O,2.56%,
Cc1[nH]c2ccccc2c1C(=O)C(C)OC(=O)c1ccccc1NCCO (stereo not drawn),-3.62%,
COc1ccc(Cc2nnc(NC(=O)Nc3ccc(F)cc3)s2)cc1,10.6%,
COc1cc2c(OC(C)=O)c3c(c(-c4ccc5c(c4)OCO5)c2cc1OC)C(=O)OC3,,2.33 µM (active)
COc1ccc(C(=O)NC(=S)Nc2ccc(NC(=O)c3ccco3)cc2)cc1[N+](=O)[O-],0.844%,
CS(=O)(=O)Nc1cccc(C2=NN(S(=O)(=O)c3ccccc3)C(c3ccco3)C2)c1 (stereo not drawn),-1.68%,
CCN1CCCCC(=N/O)/C(=N/O)CCCC1,2.88%,
COc1ccc(Nc2nc(-c3ccccc3)c(C(=O)Nc3cccnc3)s2)cc1,8.15%,
C=C(C)C(=O)O[C@H]1C/C(C)=C\C(=O)/C=C(\C)[C@H](O)[C@@H]2OC(=O)C(=C)[C@@H]21,9.72%,
NC(=O)C1CCN(C(=O)c2cccc3ccccc23)CC1,0.572%,
